Reference: PubChem BioAssay AID1159580 (chemical genetic matrix, 2015)
Hit rate of the full screen: of about 5,500 compounds, about 2,000 (36%) were called active. Roughly 18% stayed inconclusive and do not appear here. Cut-off read from the data, not from the text of the source: active = normalized growth mostly below about 0.91 (no sharp cut-off); inconclusive = no clear call, values can overlap the other calls; inactive = mostly above about 0.92. The list shows a part of the results.

Experiment: chemical genetic growth profiling, strain panel (AID 1159580);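 note: tested at 20 µM; growth read once vehicle control cultures reached saturation at 30 °C; 1 = growth at the plate median or of vehicle wells; lower values mean less growth of the strain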
Details: S. cerevisiae deletion strains, growth OD
[1] = locus YAL021C, strain ccr4, active compounds read low
[2] = locus YAL026C, strain drs2, active compounds read low
[3] = locus YAL030W, strain snc1, active compounds read low
[4] = locus YBL061C, strain skt5, active compounds read low
[5] = locus YBR009C, strain hhf1, active compounds read low
[6] = locus YBR023C, strain chs3, active compounds read low
[7] = locus YBR171W, strain sec66, active compounds read low
[8] = locus YBR231C, strain swc5, active compounds read low
[9] = locus YBR279W, strain paf1, active compounds read low
[10] = locus YCL011C, strain gbp2, active compounds read low
[11] = locus YCL016C, strain dcc1, active compounds read low
[12] = locus YCL061C, strain MRC1, active compounds read low
[13] = locus YCL069W, strain vba3, active compounds read low
[14] = locus YCR088W, strain abp1, active compounds read low
[15] = locus YDL005C, strain med2, active compounds read low
[16] = locus YDL040C, strain nat1, active compounds read low
[17] = locus YDR001C, strain nth1, active compounds read low
[18] = locus YDR069C, strain doa4, active compounds read low
[19] = locus YDR137W, strain rgp1, active compounds read low
[20] = locus YDR159W, strain sac3, active compounds read low
[21] = locus YDR297W, strain sur2, active compounds read low
[22] = locus YDR334W, strain swr1, active compounds read low
[23] = locus YDR335W, strain msn5, active compounds read low
[24] = locus YDR392W, strain spt3, active compounds read low
[25] = locus YEL003W, strain gim4, active compounds read low
[26] = locus YEL037C, strain rad23, active compounds read low
[27] = locus YEL061C, strain CIN8 (second series), active compounds read low
[28] = locus YER015W, strain faa2, active compounds read low
[29] = locus YER016W, strain bim1, active compounds read low
[30] = locus YER111C, strain swi4, active compounds read low
[31] = locus YER155C, strain BEM2 (second series), active compounds read low
[32] = locus YFR010W, strain ubp6, active compounds read low
[33] = locus YGL167C, strain pmr1, active compounds read low
[34] = locus YGL173C, strain kem1, active compounds read low
[35] = locus YGL227W, strain vid30, active compounds read low
[36] = locus YGL240W, strain doc1, active compounds read low
[37] = locus YGL253W, strain hxk2, active compounds read low
[38] = locus YHR013C, strain ard1, active compounds read low
[39] = locus YHR027C, strain rpn1, active compounds read low
[40] = locus YHR030C, strain SLT2, active compounds read low
[41] = locus YHR079C, strain IRE1, active compounds read low
[42] = locus YHR142W, strain chs7, active compounds read low
[43] = locus YJL092W, strain hpr5, active compounds read low
[44] = locus YJL095W, strain BCK1 (second series), active compounds read low
[45] = locus YJL095W, strain BCK1, active compounds read low
[46] = locus YJL115W, strain asf1, active compounds read low
[47] = locus YJL129C, strain trk1, active compounds read low
[48] = locus YJL154C, strain vps35, active compounds read low
[49] = locus YJL164C, strain tpk1, active compounds read low
[50] = locus YJL166W, strain qcr8, active compounds read low
[51] = locus YJL187C, strain SWE1, active compounds read low
[52] = locus YJR066W, strain TOR1, active compounds read low
[53] = locus YKL160W, strain elf1, active compounds read low
[54] = locus YKR026C, strain gcn3, active compounds read low
[55] = locus YKR091W, strain srl3, active compounds read low
[56] = locus YLL001W, strain dnm1, active compounds read low
[57] = locus YLL026W, active compounds read low
[58] = locus YLL041C, strain sdh2, active compounds read low
[59] = locus YLR027C, strain aat2, active compounds read low
[60] = locus YLR113W, strain HOG1, active compounds read low
[61] = locus YLR221C, strain rsa3, active compounds read low
[62] = locus YLR258W, strain gsy2, active compounds read low
[63] = locus YLR262C, strain YPT6 (second series), active compounds read low
[64] = locus YLR320W, strain mms22, active compounds read low
[65] = locus YLR342W, strain FKS1, active compounds read low
[66] = locus YLR357W, strain rsc2, active compounds read low
[67] = locus YLR370C, strain arc18, active compounds read low
[68] = locus YLR384C, strain iki3, active compounds read low
[69] = locus YML120C, strain ndi1, active compounds read low
[70] = locus YMR058W, strain fet3, active compounds read low
[71] = locus YMR125W, strain sto1, active compounds read low
[72] = locus YMR129W, active compounds read low
[73] = locus YMR205C, strain PFK2, active compounds read low
[74] = locus YMR231W, strain pep5, active compounds read low
[75] = locus YNL071W, strain lat1, active compounds read low
[76] = locus YNL183C, strain NPR1, active compounds read low
[77] = locus YNL209W, strain ssb2, active compounds read low
[78] = locus YNL248C, strain rpa49, active compounds read low
[79] = locus YNL322C, strain KRE1 (second series), active compounds read low
[80] = locus YNR049C, strain mso1, active compounds read low
[81] = locus YOR001W, strain rrp6, active compounds read low
[82] = locus YOR070C, strain gyp1, active compounds read low
[83] = locus YOR080W, strain dia2, active compounds read low
[84] = locus YOR083W, strain WHI5, active compounds read low
[85] = locus YOR106W, strain vam3, active compounds read low
[86] = locus YOR231W, strain MKK1, active compounds read low
[87] = locus YOR265W, strain rbl2, active compounds read low
[88] = locus YOR270C, strain vph1, active compounds read low
[89] = locus YOR290C, strain snf2, active compounds read low
[90] = locus YPL051W, strain arl3, active compounds read low
[91] = locus YPL078C, strain atp4, active compounds read low
[92] = locus YPL106C, strain sse1, active compounds read low
[93] = locus YPL240C, strain hsp82, active compounds read low
[94] = locus YPL256C, strain CLN2, active compounds read low

Measured: normalized growth

NC(=O)C(c1ccccc1)(c1ccccc1)C1CCN(CCc2ccc3c(c2)CCO3)C1 (stereo not given)
inactive: [1] 1.01 | [2] 1.02 | [3] 1.03 | [4] 1.01 | [5] 1.04 | [6] 1.02 | [7] 1.04 | [8] 0.976 | [9] 1.02 | [10] 1.03 | [11] 1.03 | [12] 1.02 | [13] 1.02 | [14] 1.02 | [15] 1.02 | [16] 1.03 | [17] 1.02 | [18] 1.04 | [19] 1.1 | [20] 1.03 | locus YDR195W, strain ref2 1.04 | [21] 1.02 | [22] 1.03 | [23] 1.01 | [24] 0.996 | [25] 1.03 | [26] 1.02 | [27] 1.01 | [28] 1.02 | [29] 1.04 | [30] 1.02 | [31] 1.04 | [32] 1.02 | [33] 1.02 | [34] 1.02 | [35] 1.01 | [36] 1.01 | [37] 1.02 | [38] 1.01 | [39] 1.03 | [40] 1.05 | [41] 1.05 | [42] 1 | [43] 1.01 | [44] 1.03 | [45] 0.986 | [46] 1.02 | [47] 0.999 | [48] 1.03 | [49] 1.04 | [50] 1.03 | [51] 1.02 | [52] 0.997 | [53] 1.02 | [54] 1.02 | [55] 1.02 | [56] 1.03 | [57] 1.02 | [58] 1.03 | [59] 1.03 | [60] 1.01 | [61] 1.02 | [62] 1.04 | [63] 1.08 | [64] 1.01 | [65] 1.02 | [66] 0.966 | [67] 1.01 | [68] 1.03 | [69] 1.01 | [70] 1.02 | [71] 1.01 | [72] 1.02 | [73] 1.03 | [74] 1.02 | [75] 1.01 | [76] 0.997 | [77] 1.02 | [78] 1.03 | [79] 1.04 | [80] 1.02 | [81] 1.03 | [82] 1.03 | [83] 1.01 | [84] 1 | [85] 1.01 | [86] 1.04 | [87] 1.05 | [88] 1.02 | [89] 1.08 | [90] 1.04 | [91] 1.01 | [92] 1.05 | [93] 1.03 | [94] 1.06

Nc1c(S(=O)(=O)O)cc(Nc2ccc(Nc3nc(Cl)nc(Nc4ccc(S(=O)(=O)O)cc4)n3)c(S(=O)(=O)O)c2)c2c1C(=O)c1ccccc1C2=O
inactive: locus YAL013W, strain DEP1, active compounds read low 0.977 | locus YAL040C, strain CLN3, active compounds read low 1.09 | locus YCL061C, strain MRC1 (second series), active compounds read low 1.01 | locus YDR150W, strain NUM1, active compounds read low 1.03 | locus YDR363W, strain ESC2, active compounds read low 1.01 | locus YER002W, strain NOP16, active compounds read low 1.03 | locus YGR078C, strain PAC10, active compounds read low 1.04 | locus YMR307W, strain GAS1, active compounds read low 1.05 | locus YNL128W, strain TEP1, active compounds read low 1.03 | locus YNL175C, strain NOP13, active compounds read low 1.03 | locus YNL197C, strain WHI3, active compounds read low 1.04 | locus YNL224C, strain SQS1, active compounds read low 1.04 | locus YNL322C, strain KRE1, active compounds read low 1.01 | locus YOR083W, strain WHI5 (second series), active compounds read low 1.04 | locus YPL241C, strain CIN2, active compounds read low 1.02

CC(=O)O[C@H]1[C@@H]2[C@@H](OC(=O)Cc3ccccc3)[C@@H](C)C[C@]2(OC(C)=O)C(=O)/C(C)=C/[C@H]2[C@H](CC[C@@]13CO3)C2(C)C
inactive: [1] 0.975 | [2] 0.985 | [3] 0.986 | [4] 0.984 | [5] 1 | [6] 0.982 | [7] 0.976 | [8] 0.988 | [9] 0.983 | [10] 0.979 | [11] 0.989 | [12] 0.992 | [13] 0.991 | [14] 0.992 | [15] 0.976 | [16] 0.978 | [17] 0.985 | [18] 0.98 | [19] 0.85 | [20] 0.977 | locus YDR195W, strain ref2 1.01 | [21] 0.97 | [22] 0.934 | [23] 0.978 | [24] 0.84 | [25] 0.981 | [26] 0.987 | [27] 0.984 | [28] 0.989 | [29] 0.979 | [30] 0.992 | [31] 0.984 | [32] 0.977 | [33] 0.97 | [34] 0.958 | [35] 0.99 | [36] 0.99 | [37] 0.974 | [38] 0.926 | [39] 0.983 | [40] 0.988 | [41] 0.981 | [42] 0.958 | [43] 0.97 | [44] 0.977 | [45] 0.989 | [46] 0.969 | [47] 0.941 | [48] 0.993 | [49] 0.982 | [50] 0.981 | [51] 0.988 | [52] 0.963 | [53] 0.972 | [54] 0.982 | [55] 0.985 | [56] 0.98 | [57] 0.98 | [58] 0.97 | [59] 0.975 | [60] 0.966 | [61] 0.975 | [62] 0.986 | [63] 0.878 | [64] 0.971 | [65] 0.966 | [66] 1.03 | [67] 0.987 | [68] 0.983 | [69] 0.967 | [70] 0.98 | [71] 1 | [72] 0.989 | [73] 0.984 | [74] 0.993 | [76] 0.909 | [77] 0.989 | [78] 0.98 | [79] 0.981 | [80] 0.978 | [81] 0.955 | [82] 0.985 | [83] 0.974 | [84] 0.972 | [85] 0.951 | [86] 0.961 | [87] 0.983 | [88] 0.815 | [89] 0.929 | [90] 0.958 | [91] 0.978 | [92] 1 | [93] 0.966 | [94] 0.967
active: [75] 0.914
